Structures are written as SMILES. Several values for one entry are separate records, joined by “and”; a condition that tells them apart may be missing. Equal entries are not always repeated. Values without a mark were called inactive. Results filed as inconclusive are left out. Activity calls are given as the source filed them. Unless noted, the call rests on the fitted dose curve; in most records, active means well fitted curve in the direction sought with a large enough effect; inconclusive means small, poorly fitted or top-dose-only effect, or another doubt; inactive means no such curve, though single readings can be large; an effect the other way counts as inactive or inconclusive.

The subject of one assay is Tov-21-G. In words: Primary qHTS to identify gynecologic anti-cancer compounds using libraries of approved drugs and bioactive compounds (AID 1345084). Further: nearly all actives have a fitted effect of over 55% in size. Further: potency means the concentration at half of the fitted maximal effect. As to conditions: Gynecologic cancer cell panel viability, ATPlite luminescence, 48 h; series mostly up to 57.5 µM. An outline of the steps:
(§1)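 Cytotoxicity screen measuring ATP content by luciferase luminescence. Each compound is applied at five concentrations for 48 h at 37 C with 5% CO2.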
On the technique in general: In qHTS, concentration-response curves come from the screen itself.

A further assay deals with Tov112D. The description is as above. As to conditions: Gynecologic cancer cell panel viability, ATPlite luminescence, 48 h; series mostly up to 57.5 µM. The method, boiled down:
as §1

A short description of assay [1]: Drug repurposing screens with cells derived from glioblastoma tumor samples (AID 1345199). Further: nearly all actives have a fitted effect of over 40% in size. Further: potency means the concentration at half of the fitted maximal effect. On activity, negative = cell killing: on the % scale 0 is the no-effect control and ±100 the full control effect. The settings on record: GBM patient neurospheres viability, ATP luminescence, 48 h. The method, boiled down: (§2)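 Primary testing used CD133+ neurospheres from four GBM patients, seven concentrations, 48 h exposure and ATP-based viability; confirmation added three slower-growing patient lines.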

Assay [2] addresses Nuclear receptor subfamily 1 group I member 2 (Rattus norvegicus) (UniProt Q9R1A7). In words: qHTS assay for small molecule activators of the rat pregnane X receptor (rPXR) signaling pathway (AID 651751; call rule not given here; further: 0% is about no effect). As to conditions: rPXR reporter cells, luciferase (One-Glo), 24 h.
The next assay relates to astro. In words: Drug repurposing screens with cells derived from glioblastoma tumor samples (AID 1345199). Further: nearly all actives have a fitted effect of over 40% in size. Further: potency means the concentration at half of the fitted maximal effect. On activity, negative = cell killing: on the % scale 0 is the no-effect control and ±100 the full control effect. As to conditions: viability, ATP luminescence, 48 h; series mostly up to 45.9 µM. The method, boiled down:
as §2

Assay [3] in a line: qHTS assay to identify inhibitors of the type 1 interferon - major histocompatibility complex class I in skeletal muscle: Counter screen cell viability and HiBit confirmation (AID 1347412). Further: on the % scale 0 is the no-effect control and ±100 the full control effect; nearly all actives have a fitted effect of over 60% in size. The settings on record: iHSKM muscle cells + IFN-b, HiBiT or CellTiter-Glo, 24 h, at 45.9 µM (top of the series). The method, boiled down: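 After 24 h with human IFN-beta (4 ng/ml) and compound titrations (top 46 uM final, 1:3, 12 points), HLA-B HiBit myoblasts were lysed for either Nano-Glo HiBiT luminescence or CellTiter Glo viability on paired plates.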

Assay [4] is described as follows: qHTS assay for small molecule activators of the human pregnane X receptor (PXR) signaling pathway (AID 720659; call rule not given here; further: 0% is about no effect).
[5] abbreviates: at 45.9 µM (top of the series), tumour line B.
Setting [6] is: at 45.9 µM (top of the series), tumour line D.
[7] abbreviates: at 46 µM (top of the series), tumour line A.
Setting [8] is: at 46.1 µM (top of the series), tumour line C.
[9] abbreviates: at 20 µM (top of the series), tumour line C.
Setting [10] is: at 21.2 µM (top of the series), tumour line B.
The mark [11] stands for this setting: at 21.2 µM (top of the series), tumour line D.
[12] abbreviates: at 21.3 µM (top of the series), tumour line A.

Sequence of Nuclear receptor subfamily 1 group I member 2 (Rattus norvegicus) (Q9R1A7 whole entry, looked up): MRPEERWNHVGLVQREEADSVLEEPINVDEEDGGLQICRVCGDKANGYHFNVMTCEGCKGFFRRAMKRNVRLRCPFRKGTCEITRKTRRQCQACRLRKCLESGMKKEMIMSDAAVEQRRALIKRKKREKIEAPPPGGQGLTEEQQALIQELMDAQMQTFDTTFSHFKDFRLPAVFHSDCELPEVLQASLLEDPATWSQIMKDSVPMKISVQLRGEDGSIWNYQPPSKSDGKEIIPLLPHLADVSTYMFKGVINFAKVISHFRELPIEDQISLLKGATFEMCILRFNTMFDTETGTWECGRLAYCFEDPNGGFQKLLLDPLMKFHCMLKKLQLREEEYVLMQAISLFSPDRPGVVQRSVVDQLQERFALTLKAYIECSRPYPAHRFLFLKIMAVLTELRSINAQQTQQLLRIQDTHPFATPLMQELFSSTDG

In the case of `OC(Cn1cncn1)(Cn1cncn1)c1ccc(F)cc1F`, the Potency result in the assay with Tov-21-G and with Tov112D was “inactive” throughout. Also, the activity, negative = cell killing in assay [1] (setting [5]) was -6.67%; in assay [1] (setting [6]), -19.6%; in assay [1] (setting [7]), -17.5%; in assay [1] (setting [8]), -6.89%. Further, in assay [2], the max response is 4.95%.

As for `COC(=O)Nc1nc2ccc(Sc3ccccc3)cc2[nH]1`, the Potency is 2820 nM (active) in the assay with Tov-21-G, 1410 nM (active) in the assay with Tov112D, 224 nM (active) in assay [1] (tumour line A) and 631 nM (active) in the assay with astro. For the same compound, the activity, negative = cell killing in assay [1] (setting [9]) is -28.6%.

Consider `Cc1cccc(N(C)C(=S)Oc2ccc3ccccc3c2)c1`, for which the Potency result with Tov-21-G, in the assay with Tov112D and in the assay with astro was “inactive” in each case. The activity, negative = cell killing is -6.63% in assay [1] (setting [9]), -15.9% in assay [1] (setting [10]) and -7.02% in assay [1] (setting [11]).

Consider `CN(C)CCc1c[nH]c2ccc(C[C@H]3COC(=O)N3)cc12`, for which the Potency entry in the assay with Tov-21-G, in the assay with Tov112D and in the assay on astro was “inactive” each time. Besides, the activity, negative = cell killing is -19.9% in assay [1] (setting [5]), -11% in assay [1] (setting [6]) and 4.56% in assay [1] (setting [8]).

Take `CCC(=O)O[C@]1(C(=O)SCF)[C@H](C)C[C@H]2[C@@H]3C[C@H](F)C4=CC(=O)C=C[C@]4(C)[C@@]3(F)[C@@H](O)C[C@@]21C`: the Potency entry in the assay on Tov-21-G and in the assay with Tov112D was “inactive” each time. In addition, the activity, negative = cell killing is -9.5% in assay [1] (setting [9]), -18.7% in assay [1] (setting [10]), 13.1% in assay [1] (setting [11]) and -14.8% in assay [1] (setting [12]). For the same compound, the activity change, negative = inhibition in assay [3] (HiBiT) was -26.7%; in assay [3] (Viability), 10%.

`COc1ccc(C(=O)CC(=O)c2ccc(C(C)(C)C)cc2)cc1`: the Potency entry with Tov-21-G, in the assay on Tov112D and in the assay with astro was “inactive” each time. The activity, negative = cell killing in assay [1] (setting [6]) is -26.5%; in assay [1] (setting [8]), 3.24%.

Regarding `Nc1nc(N)nc(-c2cc(Cl)ccc2Cl)n1`, the Potency result in the assay with Tov-21-G, in the assay on Tov112D and with astro was “inactive” throughout. Moreover, the activity, negative = cell killing in assay [1] (setting [5]) is 1.99%; in assay [1] (setting [6]) it was 7.54%; in assay [1] (setting [8]), 13.1%.

For the compound `COc1c(N2CCNC(C)C2)c(F)cc2c(=O)c(C(=O)O)cn(C3CC3)c12` (configuration not stated), the Potency entry with Tov-21-G, in the assay on Tov112D and in the assay with astro was “inactive” throughout. The activity, negative = cell killing was -10.7% in assay [1] (setting [5]), -20.8% in assay [1] (setting [6]) and 14.5% in assay [1] (setting [8]).

As for `NNC(=O)c1ccncc1`, the Potency result with Tov-21-G and in the assay with Tov112D was “inactive” each time. For the same compound, the activity, negative = cell killing in assay [1] (setting [5]) is -4.35%; in assay [1] (setting [6]), -4.61%; in assay [1] (setting [8]), -1.87%. Also, the max response in assay [2] is 6.47%. For the same compound, the compound was called inactive in assay [4].

With `CNS(=O)(=O)CCc1ccc2[nH]cc(C3CCN(C)CC3)c2c1`, the Potency result with Tov-21-G, with Tov112D and with astro was “inactive” in each case. Moreover, the values for the activity, negative = cell killing in assay [1] (setting [5]), in assay [1] (setting [6]) and in assay [1] (setting [8]) were -8.38%, 2.37% and 9.59%, respectively.

As to `Cc1onc(-c2ccccc2Cl)c1C(=O)N[C@@H]1C(=O)N2[C@@H]1SC(C)(C)[C@@H]2C(=O)O`, the Potency result in the assay on Tov-21-G, with Tov112D and in the assay with astro was “inactive” each time. In addition, the activity, negative = cell killing in assay [1] (setting [9]) was 1.94%; in assay [1] (setting [10]), -1.92%; in assay [1] (setting [11]), -24.2%.

In the case of `Cc1nnc(NS(=O)(=O)c2ccc(N)cc2)s1`, the Potency result in the assay with Tov-21-G, in the assay with Tov112D and in the assay with astro was “inactive” in each case. In addition, the activity, negative = cell killing in assay [1] (setting [5]) was 4.69%; in assay [1] (setting [6]), 17.1%; in assay [1] (setting [7]), 7.16%; in assay [1] (setting [8]) it was 5.44%. Besides, the max response in assay [2] is -0.291%. For the same compound, in assay [4], the compound was called inactive.

For the compound `CCOc1cc(N)c(Cl)cc1C(=O)NCC1CN(Cc2ccc(F)cc2)CCO1` (configuration not stated), the Potency entry in the assay with Tov-21-G, with Tov112D and with astro was “inactive” throughout. For the same compound, the activity, negative = cell killing is -18.6% in assay [1] (setting [5]) and 4.16% in assay [1] (setting [8]). For the same compound, in assay [1] (tumour line A), the Potency is 11200 nM (active).

`COc1cc(NS(=O)(=O)c2ccc(N)cc2)nc(OC)n1`: the Potency result with Tov-21-G, in the assay with Tov112D and with astro was “inactive” throughout. Moreover, the activity, negative = cell killing was -7.42% in assay [1] (setting [9]), -12.9% in assay [1] (setting [10]), -12.1% in assay [1] (setting [11]) and -9.97% in assay [1] (setting [12]).

Turning to `Cc1cc(NS(=O)(=O)c2ccc(N)cc2)no1`, the Potency result in the assay with Tov-21-G and in the assay with Tov112D was “inactive” throughout. Further, the activity, negative = cell killing in assay [1] (setting [5]) is 0.277%; in assay [1] (setting [6]), -26.8%; in assay [1] (setting [7]), -6.57%; in assay [1] (setting [8]), 7.15%. In addition, in assay [2], the max response is 3.86%. For the same compound, in assay [4], the compound was called inactive.

Turning to `O=C(O)c1cn(C2CC2)c2cc(N3CCNCC3)c(F)cc2c1=O`, the Potency result in the assay on Tov-21-G, in the assay on Tov112D and in the assay on astro was “inactive” each time. Moreover, the activity, negative = cell killing in assay [1] (setting [9]) is -4.75%; in assay [1] (setting [10]) it was -18.6%; in assay [1] (setting [11]), 4.14%.

With `Cn1c(=O)c2c(ncn2CC(O)CO)n(C)c1=O` (configuration not stated), the Potency result with Tov-21-G, in the assay on Tov112D and in the assay with astro was “inactive” throughout. Besides, the activity, negative = cell killing in assay [1] (setting [9]) was 1.09%; in assay [1] (setting [10]), 1.11%; in assay [1] (setting [11]), 1.54%; in assay [1] (setting [12]) it was 3.02%.

Regarding `Cc1noc(NS(=O)(=O)c2ccc(N)cc2)c1C`, the Potency entry in the assay with Tov-21-G and in the assay on Tov112D was “inactive” throughout. The activity, negative = cell killing is -5.33% and -3.65% in assay [1] (setting [5]); -24.3% and -9.55% in assay [1] (setting [6]); -16.5% in assay [1] (setting [7]); -22.2% and -6.01% in assay [1] (setting [8]). The outcome in assay [4] was inactive.

Consider `CCc1cc(C(N)=S)ccn1`, for which the Potency entry with Tov-21-G and with Tov112D was “inactive” in each case. Besides, the activity, negative = cell killing in assay [1] (setting [5]) was -9.3%; in assay [1] (setting [6]), -29.7%; in assay [1] (setting [8]), -26.9%. Also, the max response in assay [2] is 7.13% and -2.63%.

As for `O=C(O)c1cc(=O)[nH]c(=O)[nH]1`, the Potency entry in the assay with Tov-21-G and with Tov112D was “inactive” throughout. Moreover, the activity, negative = cell killing in assay [1] (setting [5]) is -3.6%; in assay [1] (setting [6]), 11.2%; in assay [1] (setting [7]), -24.7%; in assay [1] (setting [8]) it was -0.704%. Also, the max response in assay [2] was -3.54%. In assay [4], the compound was called inactive.

Source of the values: PubChem BioAssay (NCATS).
